# Many of the other results were omitted from the sample, so hits are more common in it than they were.
# Pf Dd2 growth – qHTS Primary assay for Inhibitors of Plasmodium falciparum Dd2 growth in vitro. 120,000 tested, 4.3% active. Potency, µM (highest dose often 28.9 µM), for inactives: at the top dose activity, negative = inhibition, most hits filed as inhibitors. AID 1347417, 2020. P. falciparum Dd2 growth, SYBR Green, 72 h; active = well fitted inhibition curve with a large enough effect;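 note: plate controls were DMSO vehicle for no effect and reference drug for full effect; nearly all actives have a fitted effect of over 65% in size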
#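 Readout: SYBR Green fluorescence, 485 nm excitation, 535 nm emission, after ~16 h lysis at 37C. Before that, Dd2-infected red cells (2.5% hematocrit) grew 72 h with compound, 29 uM top final concentration.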
# The depositor's hits bear a star; i = inactive; ! = repeats disagree; [ ] = dose if it differs, or a comment. Potency is the fitted concentration of half-maximal effect.
SMILES,Pf Dd2 growth
CC(=O)Nc1ccc(CN2CCCC3(CN[S+](=O)([O-])c4ccccc4N3)C2)cc1 (configuration not stated),-18.0%
CCOc1ccc(CC(=O)N2CCC3(CC2)C(=O)N(C)c2ccccc23)cc1,-11.6%
COc1cccc(CN2CCCC(COc3ccccc3C(=O)NC3CC3)C2)n1 (configuration not stated),-8.8%
CC1Oc2ccc(NC(=O)c3ccc(F)cc3)cc2CN(Cc2ccc3c(c2)OCO3)C1=O (configuration not stated),-10.7%
CCc1nc2c(c(-c3ccc(Cl)cc3)n1)CN(Cc1cccc3ccccc13)CC2,-1.4%
O=C1CCN(C(=O)c2cccnc2)CCCC(C(=O)NCCCc2ccccc2)CCN1 (configuration not stated),22.2%
COc1ccc(C(=O)N2CCC(N3CCNC3=O)CC2)cc1,3.8%[44.1 µM]
Nc1c(C(=O)c2ccc(F)cc2)sc(Nc2ccccc2F)c1S(=O)(=O)c1ccc(Br)cc1,11.2µM*
CS(=O)(=O)N1Cc2ccccc2CC2(CCCN2Cc2cccnc2)C1 (configuration not stated),-7.7%
O=C(NCCc1cnc[nH]1)C1CCN(C2CCCCC2)CC1,i
CCNC(=O)N1CCCC1C(=O)Nc1ccccc1-c1ccc(OC)cc1 (configuration not stated),5.6%
OC[C@@H]1O[C@H](CNC2CCOCC2)[C@H](N2CCCCC2)[C@@H]1O,-12.3%[44.1 µM]
COCCN1C(=O)c2ccccc2C(C(=O)NC(C)C)C12CCCCC2 (configuration not stated),-7.1%
CNC(=O)N1CCC(C2CCN(C(=O)c3cc(C)n(CCOC)c3C)C2)CC1 (configuration not stated),-25.8%
COc1ccc(CCNC(=O)c2c(C)noc2-c2cccs2)cc1,i
CCC(=O)N1c2ccccc2CC1C(=O)NCCN1CCN(c2cccc(Cl)c2)CC1 (configuration not stated),-23.0%
COc1cc(NC(=O)Cn2ccn(Cc3ccccc3OC)c(=O)c2=O)cc(OC)c1,34.1%
O=C(NC1CCN(C(=O)N2CC3CC(C2)[C@H]2CCCC(=O)N2C3)CC1)c1ccccc1 (some centres not stated),-6.9%
Cc1ccc(Nc2ncc(C(=O)N3CCN(c4cccc(Cl)c4)CC3)c3ccccc23)cc1Cl,i
COCc1nncn1C1CCN(S(=O)(=O)c2ccc(Cl)cc2C)CC1,-25.9%
O=C([C@@H]1C[C@H](F)CN1C(=O)c1ccsc1)N1CCOCC1,-0.8%
Cc1ccc(F)cc1S(=O)(=O)NC1CCN(c2ccc(=O)n(CC3CC3)n2)CC1,-14.8%
Cn1nc(C(=O)NCC(=O)N2CCCCCCNC(=O)CC2c2ccccc2)c2ccccc21 (configuration not stated),0.631µM*
C[C@@H]1CN(C(=O)Cc2cc3c(cc2Cl)OCCO3)C[C@]1(C)O,3.1%
Cc1noc(C)c1-c1cnc(Nc2ccc(CN3CCN(C)CC3)cc2)c2c1CCO2,5.62µM*
SMILES,Pf Dd2 growth
COc1ccc([C@H]2C[C@@H](O)[C@@H](O)[C@@H]2NC(=O)c2ccc(C#N)cc2)cc1,32.8%[44.1 µM]
COc1ccccc1CNC(=O)c1ccc2c(c1)N(Cc1cccc(C)c1)C(=O)c1ccccc1S2(=O)=O,-9.2%
CCCNC(=O)NC[C@@H]1C=C(C)[C@H](Cc2nc3ccccc3[nH]2)C[C@H]1C(C)C,i
CC(C)CNC(=O)C1Cn2cccc2C(=O)N1C (configuration not stated),0.7%
Cc1ccc2nc(CO[C@H]3CN(C(=O)C4CC4)C[C@H]3F)[nH]c2c1,-7.4%[44.1 µM]
CCc1c(C)nn(CC(=O)N2CCC3(CCNC(=O)CC3)CC2)c1C,-3.6%
Cc1cccc(CC(=O)N2CCC(c3n[nH]c(=O)n3Cc3ccc(F)cc3)CC2)c1,-23.8%
O=C1CC(c2ccccc2)N(C(=O)CNC(=O)c2ccoc2)CCCCCCN1 (configuration not stated),-24.9%
CCn1c(C(=O)N2CCC(C(=O)NCCc3ccccc3)CC2)cc2sccc21,-22.7%
COc1ccc(-c2noc([C@@H]3Cc4nc[nH]c4CN3C(=O)Nc3ccc(C)cc3)n2)cc1,-11.6%[44.1 µM]
COc1ccc(Nc2cc(C(=O)NC3CCCC3)c3ccccc3n2)cc1,4.4%
COc1cccc(NC(=O)c2cnc(-c3ccc(C)cc3)nc2-c2ccncc2)c1,-23.3%
CC(C)(CC(=O)O)CC(=O)N[C@H]1CO[C@H]2[C@@H]1OC[C@@H]2n1nnnc1Oc1ccc2c(c1)OCO2,13.0%
COCCN1Cc2ccc(Nc3ccc(OC)cc3)nc2C(C)(C(=O)NC(C)C)C1 (configuration not stated),12.6µM*
CCn1c(=O)n(CC)c2cc(NC(=O)[C@H]3CC[C@@H](N)C3)c(C)cc21,8.3%
COc1cccc(CNC(=O)C2=C(C)C(=O)OC23CCCCCC3)c1,-20.0%
CN1CCCCCC(O)c2cc(C(=O)N3CCN(c4ccccn4)CC3)ccc21 (configuration not stated),i
CCC1=C(C(=O)OC)C(c2cccc(C)c2)N2C(CC(=O)Nc3ccc(OC)cc3)=CSC2=N1 (configuration not stated),3.16µM*
COc1ccc(OC)c(NC(=O)c2c(NCc3ccc(OC)c(OC)c3)sc3c2CCC3)c1,7.94µM*
O=C(Nc1ccccc1)N[C@H]1CO[C@H]2[C@@H]1OC[C@H]2OC(=O)Nc1ccc(Oc2ccccc2)cc1,-8.9%
CCc1noc(-c2cn(C3CCCN(C(=O)c4ccc(F)c(F)c4)C3)nn2)n1 (configuration not stated),i
O=C(c1ccc(Cl)cc1)N1CC2(CCCN2Cc2cccnc2)Cc2ccccc21 (configuration not stated),10µM*
CCc1cccc(C)c1Nc1c(-c2ccc(N(C)C)cc2)nc2cnccn12,-22.0%
CN1C[C@H](NCc2nccn2C)CCC[C@@H](C(=O)NC2CCOCC2)CC1=O,-6.9%[44.1 µM]
Cc1ncc(CC(=O)N2CCC3(CC2)CC(C(=O)O)N(C)C3)c(=O)[nH]1 (configuration not stated),-14.8%
SMILES,Pf Dd2 growth
CCC(=O)N(C1CCOCC1)C1CCN(Cc2cccc(Br)c2)CC1,i
C[S+](=O)([O-])c1ccc(-c2cc(C(=O)N3CCN(c4ncccn4)CC3)nn3cccc23)cc1,-24.5%
COc1ccc(OCC(=O)N2CCN(CCc3ccncc3)CC2)cc1,19.4%
Cc1cccc(C)c1-n1ncc(C(=O)NCCN2CCN(C)CC2)c1C1CCN(C(=O)OC(C)(C)C)CC1,-24.2%
CC(C)(C)OC(=O)N1CC(Nc2ccc(O)cc2)C1,11.2µM*
Cc1noc(-c2cn(C3CCN(C(=O)Cc4ccsc4)C3)nn2)n1 (configuration not stated),i
CC[C@H]1CN(C(=O)C2CC2)CC[C@H]1CC(=O)NCc1ccccc1,15.3%[44.1 µM]
CCOC(=O)c1c(NC(=O)COc2ccc(CC)cc2)sc2c1CCCC2,6.6%
Cc1ccc(-n2ncc(C(=O)NCc3cccs3)c2C2CCN(C(=O)OC(C)(C)C)CC2)c(C)c1,11.2µM*
Cc1ccccc1Cn1c(CN2CCC(C(=O)NCCN(C)C)CC2)cc2ccccc21,1µM*
CC(C)c1nc2c(c(-c3ccc(O)cc3)n1)CN(C(=O)c1cccc(Cl)c1)CC2,4.47µM*
CCC(=O)N(C1CCOCC1)C1CCN(S(=O)(=O)c2ccc(Cl)cc2C)CC1,-0.8%
COc1ccc(NC(=O)c2c(NCc3sccc3C)sc3c2CCCCC3)c(OC)c1,12.6µM*
CCCCc1c(C)nc2c(-c3ccc(Cl)cc3)c(C)[nH]n2c1=O,-18.5%
CCN(CC)C(=O)Cn1c(C)ccc(NS(=O)(=O)c2ccc(C)cc2)c1=O,8.6%
Cc1cccc(CN2C(=O)c3ccccc3S(=O)(=O)c3ccc(C(=O)NC4CCCCC4)cc32)c1,-3.6%
Cc1ccc2c(c1)N(C(=O)N1CCC(C(=O)NCCc3ccc(Cl)cc3)CC1)CC(C)O2 (configuration not stated),8.91µM*
CCCc1ccc(C2Sc3ccccc3NC3=C2C(=O)c2ccccc23)cc1 (configuration not stated),3.16µM*
COc1ccc(CCNc2nc(SCc3ccc(Cl)cc3)nc3ccccc23)cc1OC,-16.7%
CC(C)C(=O)N1CCCC(Cc2nc(C3CCOCC3)no2)C1 (configuration not stated),-1.4%

# Source: PubChem (National Center for Advancing Translational Sciences (NCATS))
